Results filed as inconclusive are left out. The source made the active and inactive calls. Unless noted, calls come from the whole dose curve.

Experiment [1] can be described thus: Nuclear factor erythroid 2-related factor 2/antioxidant responsive element (Nrf2/ARE) small molecule agonists: qHTS cell viability counter screen in human keratinocytes (AID 1919968; active = well fitted curve in the direction sought with a large enough effect in the repeat runs; an effect the other way counts as inactive or inconclusive; note: nearly all actives have a fitted effect of over 55% in size; note: potency is the fitted concentration of half-maximal effect). The essentials:
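Viability counter-screen: KeratinoSens reporter cells, DMSO-delivered compounds, 23 h at 37 C, CellTiter-Fluor fluorescence.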

Experiment [2] can be described thus: Nuclear factor erythroid 2-related factor 2/antioxidant responsive element (Nrf2/ARE) small molecule agonists: luciferase reporter gene qHTS assay in human keratinocytes (AID 1919969). Note: nearly all actives have a fitted effect of over 35% in size. In general terms: A reporter such as luciferase makes a cellular process visible.
The target of experiment [3] is Gonadotropin-releasing hormone receptor (Homo sapiens) (UniProt P30968). The experiment can be described thus: Human gonadotropin-releasing hormone receptor (GnRHR) small molecule agonists, calcium flux assay in GnRHR-HEK293 cells (AID 1920063). Note: nearly all actives have a fitted effect of over 35% in size. In short, it runs like this: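 Tox21-format agonist screen using human GnRHR-expressing HEK293 cells and a fluorescent calcium dye; kinetic 3-min fluorescence reading after compound addition, 15-point concentration series run in triplicate.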
In general terms: Calcium flux is commonly read through the fluorescence of an indicator in the cells.

The target of experiment [4] is KiSS-1 receptor (Homo sapiens) (UniProt Q969F8). The experiment in a line: Human kisspeptin (KISS1R) small molecule agonists, calcium flux assay in KISS1R-HEK293 cells (AID 1920064; active = well fitted curve in the direction sought with a large enough effect in the repeat runs; an effect the other way counts as inactive or inconclusive). The essentials: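 Intracellular calcium mobilization in KISS1R-HEK293 cells was recorded by fluorescence (Ex/Em 480/540) for 3 min following compound addition to cells pre-loaded 1 h with calcium dye.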

Experiment [5] can be described thus: G protein-coupled receptor (GPCR) small molecule agonists, calcium flux assay: HEK293 wild type cell line counter screen (AID 1920065). The essentials: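 In this agonist-mode screen, ATP is the positive control and DMSO the vehicle. Cells grow 18 h before a 1 h dye incubation at 37 C; signal is taken at Ex/Em 480/540 over 3 min.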
A short description of experiment [6]: p53 small molecule agonists, cell-based qHTS assay with rat liver microsomes (AID 1963578). The essentials: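 Agonist mode in p53RE-bla reporter cells, with compounds co-incubated 16 h at 37 C alongside 0.5 mg/mL rat liver microsomes and 0.5 mg/mL NADPH (final), followed by a 2 h LiveBLAzer detection step.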
Experiment [7] can be described thus: p53 small molecule agonists, cell-based qHTS assay with human liver microsomes: qHTS cell viability counter screen (AID 1963579). Note: nearly all actives have a fitted effect of over 45% in size. The essentials:
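Metabolically activated exposure: compounds, human liver microsomes and NADPH (0.5 mg/mL final apiece) were added to p53RE-bla cells seeded 5 h earlier, left 16 h at 37 C, and then assessed for viability by CellTiter-Glo luminescence.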
(Quantitative high-throughput screening tests each substance at several concentrations.)

The nature of experiment [8]: p53 small molecule agonists, cell-based qHTS assay with rat liver microsomes: qHTS cell viability counter screen (AID 1963580). Note: nearly all actives have a fitted effect of over 45% in size. The essentials:
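p53RE-bla HCT-116 cells were exposed 16 h at 37 C to compounds with rat liver microsomes (0.5 mg/mL) and NADPH (0.5 mg/mL). Viability was measured in the same wells as ATP content by CellTiter-Glo luminescence.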

The target in experiment [9] is 5-hydroxytryptamine receptor 2A (Homo sapiens) (UniProt P28223). The experiment can be described thus: 5-hydroxytryptamine receptor 2A (HTR2A) small molecule antagonists, cell-based qHTS assay (AID 1963586). Note: nearly all actives have a fitted effect of over 45% in size. Note: potency is the fitted concentration of half-maximal effect. The essentials: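 Antagonist-mode intracellular calcium assay: DOI (4 nM) added after 5 min compound pre-incubation at room temperature to dye-loaded HTR2A-CHO cells. Fluorescence followed for 3 min, sampled every second.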

Experiment [10] shares this target. The experiment in a line: 5-hydroxytryptamine receptor 2A (HTR2A) small molecule agonists, cell-based qHTS assay (AID 1963587). Note: nearly all actives have a fitted effect of over 30% in size. The essentials:
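CHO cells stably expressing human HTR2A, plated 18 h, loaded with calcium dye 1 h at 37 C. Agonist mode: compounds added and intracellular calcium fluorescence recorded kinetically for 2 min at 1 sec intervals.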

Experiment [11] deals with Muscarinic acetylcholine receptor M1 (Homo sapiens) (UniProt P11229). The experiment in a line: Cholinergic receptor muscarinic 1 (CHRM1) small molecule agonists, cell-based qHTS assay (AID 1963589). Note: nearly all actives have a fitted effect of over 35% in size. In short, it runs like this:
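Stable CHRM1-CHO cells (human receptor) were incubated 18 h, dye-loaded for 1 h at 37 C and exposed to test compounds for agonist activity, with calcium-dependent fluorescence followed kinetically.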

Experiment [12] in a line: cAMP Responsive Elements (CRE) small molecule agonists, cell-based qHTS assay (AID 1963590). The essentials: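 FRET-based beta-lactamase readout (LiveBLAzer B/G, 2 h RT) quantified CRE activation in HEK 293T CRE-bla cells after 3 h treatment with DMSO-dissolved compounds.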
Experiment [13] in a line: cAMP Responsive Elements (CRE) small molecule antagonists, cell-based qHTS assay (AID 1963591; active = well fitted inhibition curve with a large enough effect in the signal ratio in the repeat runs, not every such curve was filed as active; the % refers to the signal ratio). The essentials: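 qHTS in CRE-bla HEK 293T cells: compound in DMSO, then 0.25 uM NKH477 (final), 3 h at 37 °C/5% CO2; beta-lactamase FRET read-out after 2 h substrate incubation.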
Experiment [14] addresses Beta-2 adrenergic receptor (Homo sapiens) (UniProt P07550). The experiment can be described thus: Adrenergic beta2 receptor (ADRB2) small molecule antagonists, cell-based qHTS assay (AID 1963592). Note: nearly all actives have a fitted effect of over 50% in size. Note: potency is the fitted concentration of half-maximal effect. The essentials: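 Cells (CHO, stable ADRB2 overexpression) incubated 18-20hr at 37C; compounds added from DMSO; agonist mix (1nM isoproterenol, 100uM IBMX, 25uM Ro-20-1724) added; 0.5hr RT; d2-cAMP and anti-cAMP-cryptate added; 1hr RT; 665/615 nm read.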

Experiment [15] shares this target. The experiment can be described thus: Adrenergic beta2 receptor (ADRB2) small molecule agonists, cell-based qHTS assay (AID 1963593).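 Note: CHO cells stably overexpressing human ADRB2.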 In short, it runs like this: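 CHO cells stably over-expressing ADRB2 were plated overnight at 37C, then dosed with compounds plus a stimulation mix containing 100uM IBMX and 25uM Ro-20-1724 for 0.5hr at room temperature. cAMP was measured by HTRF competition, 1hr.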

Experiment [16] has as its target D(2) dopamine receptor (Homo sapiens) (UniProt P14416). The experiment can be described thus: Dopamine D2 receptor (DRD2) small molecule agonists, cell-based qHTS assay (AID 1963594). Note: nearly all actives have a fitted effect of over 35% in size. The essentials:
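HEK293 cells stably expressing human DRD2, pre-treated with PDE inhibitor Ro20-1724 (0.1 mM final) and compound 10 min at room temperature, then stimulated with NKH477 (200nM […]) for 30 min. cAMP read by HTRF (665/620 nm).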

The target is the same in experiment [17]. The experiment in a line: Dopamine D2 receptor (DRD2) small molecule antagonists, cell-based qHTS assay (AID 1963595; active = well fitted inhibition curve with a large enough effect in the signal ratio in the repeat runs, with a control signal flat; the % refers to the signal ratio). The essentials:
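Stable D2 receptor HEK293 line, 24 h after seeding. Compound preincubated 10 min, then quinpirole (12 nM) with forskolin analogue NKH477 (200 nM), 30 min, room temperature. Detection by time-resolved FRET of cAMP.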

The nature of experiment [18]: p53 small molecule agonists, cell-based qHTS assay: qHTS cell viability counter screen (AID 1963581). Note: nearly all actives have a fitted effect of over 45% in size. Note: potency is the fitted concentration of half-maximal effect. The essentials: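 Compounds are pinned onto HCT-116 p53RE-bla cells and left 16 h at 37 C. Following the reporter FRET read, ATP is quantified by CellTiter-Glo luminescence after 30 min at room temperature.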
Experiment [19] can be described thus: p53 small molecule agonists, cell-based qHTS assay (AID 1963582; active = well fitted activation curve with a large enough effect in the signal ratio in the repeat runs, not every such curve was filed as active; the % refers to the signal ratio; note: potency is the fitted concentration of half-maximal effect). The essentials: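 Agonist activity was scored from beta-lactamase FRET fluorescence in p53RE-bla cells treated 16 h at 37 C with compounds in DMSO, substrate incubation being 2 h at room temperature.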
Experiment [20] concerns the target Muscarinic acetylcholine receptor M1 (Homo sapiens) (UniProt P11229). The experiment in a line: Cholinergic receptor muscarinic 1 (CHRM1) small molecule antagonists, cell-based qHTS assay (AID 1963588). Note: nearly all actives have a fitted effect of over 40% in size. In short, it runs like this:
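CHRM1-CHO calcium-flux assay, antagonist mode. Cells were seeded 18 h, dye-loaded 1 h at 37 C and given compound for 5 min at RT, then acetylcholine was added at 50nM. FDSS fluorescence was read 3 min; 15 concentrations, three runs.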

Chain of KiSS-1 receptor (Homo sapiens) (Q969F8 whole entry, looked up): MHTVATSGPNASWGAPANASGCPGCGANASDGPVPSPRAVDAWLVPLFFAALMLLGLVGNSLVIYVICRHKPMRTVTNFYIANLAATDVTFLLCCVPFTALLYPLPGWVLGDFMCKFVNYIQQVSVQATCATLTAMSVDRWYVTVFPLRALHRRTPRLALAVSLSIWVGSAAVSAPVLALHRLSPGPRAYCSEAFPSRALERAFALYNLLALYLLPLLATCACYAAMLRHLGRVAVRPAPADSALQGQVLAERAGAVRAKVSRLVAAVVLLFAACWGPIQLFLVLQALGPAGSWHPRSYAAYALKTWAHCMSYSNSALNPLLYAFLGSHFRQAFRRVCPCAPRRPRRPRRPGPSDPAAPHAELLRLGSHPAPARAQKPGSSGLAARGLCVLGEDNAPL
Chain of Gonadotropin-releasing hormone receptor (Homo sapiens) (P30968 whole entry, looked up): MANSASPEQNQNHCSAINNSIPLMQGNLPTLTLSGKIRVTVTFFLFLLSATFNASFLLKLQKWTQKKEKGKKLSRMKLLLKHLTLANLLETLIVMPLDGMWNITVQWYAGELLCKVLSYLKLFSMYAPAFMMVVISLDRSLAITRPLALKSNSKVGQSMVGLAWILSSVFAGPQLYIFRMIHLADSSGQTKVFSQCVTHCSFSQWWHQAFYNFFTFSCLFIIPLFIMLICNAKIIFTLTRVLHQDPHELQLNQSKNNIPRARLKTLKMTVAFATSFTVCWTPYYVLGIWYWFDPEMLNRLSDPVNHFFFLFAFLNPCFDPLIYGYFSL
Chain of Muscarinic acetylcholine receptor M1 (Homo sapiens) (P11229 whole entry, looked up): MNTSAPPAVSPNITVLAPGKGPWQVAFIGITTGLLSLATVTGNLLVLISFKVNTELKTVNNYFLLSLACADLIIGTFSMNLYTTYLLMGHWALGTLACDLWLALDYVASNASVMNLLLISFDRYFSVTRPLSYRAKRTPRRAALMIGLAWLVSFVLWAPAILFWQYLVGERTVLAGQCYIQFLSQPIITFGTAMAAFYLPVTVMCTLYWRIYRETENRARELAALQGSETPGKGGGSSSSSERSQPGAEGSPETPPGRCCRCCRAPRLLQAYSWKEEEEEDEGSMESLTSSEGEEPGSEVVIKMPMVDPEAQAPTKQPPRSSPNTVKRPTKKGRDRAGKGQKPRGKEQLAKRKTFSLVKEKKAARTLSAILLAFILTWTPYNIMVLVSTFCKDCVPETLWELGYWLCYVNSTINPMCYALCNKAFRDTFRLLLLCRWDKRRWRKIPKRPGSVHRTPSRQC
Chain of 5-hydroxytryptamine receptor 2A (Homo sapiens) (P28223 whole entry, looked up): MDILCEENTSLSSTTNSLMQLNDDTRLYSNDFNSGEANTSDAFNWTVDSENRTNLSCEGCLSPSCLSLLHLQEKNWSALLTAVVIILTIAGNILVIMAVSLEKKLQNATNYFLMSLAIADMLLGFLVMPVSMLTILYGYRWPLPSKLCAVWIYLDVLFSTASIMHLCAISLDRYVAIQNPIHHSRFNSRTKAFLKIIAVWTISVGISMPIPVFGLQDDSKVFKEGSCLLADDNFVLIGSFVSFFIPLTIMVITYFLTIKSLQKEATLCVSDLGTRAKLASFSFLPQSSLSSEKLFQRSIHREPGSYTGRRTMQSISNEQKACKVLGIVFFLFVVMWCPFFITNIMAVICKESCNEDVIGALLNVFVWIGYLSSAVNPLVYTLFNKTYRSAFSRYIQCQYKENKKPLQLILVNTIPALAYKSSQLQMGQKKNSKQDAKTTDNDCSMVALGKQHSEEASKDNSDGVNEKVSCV
Chain of D(2) dopamine receptor (Homo sapiens) (P14416 whole entry, looked up): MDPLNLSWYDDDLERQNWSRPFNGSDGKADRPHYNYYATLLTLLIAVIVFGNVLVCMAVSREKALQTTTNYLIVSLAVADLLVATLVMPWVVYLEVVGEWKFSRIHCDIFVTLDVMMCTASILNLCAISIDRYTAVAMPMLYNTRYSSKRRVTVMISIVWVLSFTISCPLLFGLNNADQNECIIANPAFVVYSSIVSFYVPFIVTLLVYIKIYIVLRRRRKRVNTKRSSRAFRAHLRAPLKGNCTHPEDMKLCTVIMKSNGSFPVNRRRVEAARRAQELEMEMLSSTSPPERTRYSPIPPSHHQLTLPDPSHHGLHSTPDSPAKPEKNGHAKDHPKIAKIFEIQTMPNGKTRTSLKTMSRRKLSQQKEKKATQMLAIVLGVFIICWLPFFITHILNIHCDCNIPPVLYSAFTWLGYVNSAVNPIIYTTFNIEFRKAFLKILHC
Chain of Beta-2 adrenergic receptor (Homo sapiens) (P07550 whole entry, looked up): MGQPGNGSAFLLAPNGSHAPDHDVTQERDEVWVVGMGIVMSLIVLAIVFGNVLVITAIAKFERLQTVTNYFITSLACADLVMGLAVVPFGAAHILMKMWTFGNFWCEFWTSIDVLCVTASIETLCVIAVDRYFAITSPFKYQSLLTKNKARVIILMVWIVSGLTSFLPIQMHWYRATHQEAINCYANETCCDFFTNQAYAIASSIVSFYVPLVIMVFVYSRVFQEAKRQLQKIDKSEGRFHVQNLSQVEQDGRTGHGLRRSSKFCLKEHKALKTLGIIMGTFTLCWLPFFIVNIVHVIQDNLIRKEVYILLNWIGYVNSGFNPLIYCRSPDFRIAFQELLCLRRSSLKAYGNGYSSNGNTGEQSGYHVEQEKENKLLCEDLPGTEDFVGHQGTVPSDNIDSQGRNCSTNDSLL

As for `CN(C)CCN(Cc1ccccc1)c1ccccn1`, the Potency entry in [1], in experiment [2], in experiment [3], in experiment [4], in experiment [5] and in experiment [6] was “inactive” each time. The Potency entry in [7], in experiment [8], in [10], in experiment [11], in [12] and in [13] was “inactive” throughout. The Potency result in experiment [14], in experiment [15], in experiment [16] and in experiment [17] was “inactive” each time. Further, the Potency in experiment [9] was 7.29 µM (active).
Regarding `CCC[Si](OC)(OC)OC`, the Potency result in [1], in experiment [2], in [3], in experiment [4], in experiment [5] and in experiment [6] was “inactive” each time. Further, the Potency result in experiment [7], in experiment [18], in experiment [19], in experiment [9], in experiment [10] and in experiment [20] was “inactive” in each case. The Potency entry in experiment [11], in experiment [12], in experiment [13], in experiment [14], in [15] and in experiment [16] was “inactive” throughout. For the same molecule, the Potency entry in experiment [17] is “inactive”.
As to `COC(=O)CSc1cc(N=c2sc(=O)n3n2CCCC3)c(F)cc1Cl`, the Potency result in experiment [1], in experiment [2], in experiment [3], in [4], in experiment [5] and in experiment [6] was “inactive” in each case. Also, the Potency entry in [7], in [8], in [18], in experiment [9], in [10] and in experiment [20] was “inactive” in each case. For the same molecule, the Potency result in experiment [11], in experiment [14] and in experiment [17] was “inactive” in each case.
`CC(C)(C)CC(C)(C)c1ccc(O)c(Cc2ccc(Cl)cc2Cl)c1`: the Potency in experiment [1] is 8.41 µM (active); in [18], 8.9 µM (active). Moreover, the Potency result in experiment [2], in [3], in experiment [4], in [5], in experiment [6] and in experiment [7] was “inactive” in each case. Further, the Potency entry in experiment [9], in experiment [10], in experiment [20], in experiment [11], in [14] and in [15] was “inactive” in each case. Moreover, in experiment [16], the Potency entry was “inactive”.
Take `O=c1[nH]c(=O)n([C@H]2C[C@H](O)[C@@H](CO)O2)cc1F`: the Potency entry in experiment [1], in experiment [2], in [3], in [4], in experiment [5] and in experiment [6] was “inactive” throughout. Also, the Potency entry in experiment [7], in experiment [8], in [13], in experiment [14] and in [17] was “inactive” in each case. Besides, the Potency in [19] was 0.446 µM (active).
`c1ccc(Cc2ccccc2)cc1`: the Potency result in experiment [1], in [2], in experiment [3], in experiment [4], in experiment [5] and in experiment [6] was “inactive” in each case. Besides, the Potency result in experiment [7], in experiment [8], in [19], in [9], in experiment [10] and in [20] was “inactive” throughout. Also, the Potency entry in experiment [11], in experiment [12], in [13], in experiment [14] and in [16] was “inactive” throughout.
Turning to `CC1(CN2CCC(n3c(=O)[nH]c4ccccc43)CC2)OCc2ccccc2-n2cccc21` (stereo not given), the Potency in experiment [1] is 29.8 µM (active); in [9] it was 1.83 µM (active); in experiment [14], 29.8 µM (active). Moreover, the Potency entry in experiment [2], in experiment [3], in experiment [4], in experiment [5], in experiment [6] and in experiment [7] was “inactive” each time. The Potency result in experiment [8], in experiment [18], in experiment [11], in experiment [13], in experiment [16] and in experiment [17] was “inactive” throughout.
